The panel holds about 83,000 compounds, 20% with a hit somewhere; the sample as a whole holds those more often.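 Cell lines were cultured in 96-well plates, exposed to a single compound concentration, and assessed for percent growth 48 hours later.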 Values without a mark were called inactive. Calls of active or inactive are those of the source. The calls were made as follows: active = growth percent below 10; inactive = the rest.
Key:
Experiment in all cases: NCI-60 one-dose screen, 48 h (100 = growth as untreated, 0 = no growth, -100 = all killed)
Settings in all cases: 10 µM unless noted
[1] = system: DU-145 prostate
[2] = system: K-562 leukemia
[3] = system: MALME-3M melanoma
[4] = system: MDA-MB-231 breast
[5] = system: RXF 393 renal
[6] = system: SF-268 CNS
[7] = system: SF-295 CNS
[8] = system: SF-539 CNS
[9] = system: UACC-257 melanoma
[10] = system: M14 melanoma

For `COC12C=C/C(=C(/C(=O)OCc3cncnc3)C(=O)CCCCCCCCC3(OC)C=C/C(=C(/C(=O)OCc4cncnc4)C(=O)CCCCCCCC1)O3)O2`, the growth [1] was -42.7% (active), the growth [2] was -16.8% (active) and the growth [3] was -70.8% (active). For the same molecule, the growth [4] was 5.88% (active), the growth [5] was -74.2% (active) and the growth [6] was -10.6% (active). For the same molecule, the growth [7] was -13.8% (active), the growth [8] was -27% (active) and the growth [9] was -12.7% (active). The growth [10] was -12.3% (active).
With `C/C(=C(\c1ccc(OCCN2CCCCCC2)cc1)c1ccc(OC(=O)c2ccccc2)cc1)c1ccc(Cl)cc1` the growth [1] was 66.1%, the growth [2] was -4.61% (active) and the growth [3] was 17.3%. The growth [4] was 51.1%, the growth [5] was 19% and the growth [6] was 43.1%. The growth [7] was 44.4%, the growth [8] was 58.5% and the growth [9] was -7.06% (active). The growth [10] was 0.53% (active).
In the case of `COc1cc(/C=C/C(=O)c2cc(OC)c(OC)c(OC)c2)ccc1Oc1nc2c(c(=O)n(C)c(=O)n2C)n1C`, the growth [1] is reported as 7.64% (active), the growth [2] is reported as 10.2% and the growth [3] is reported as -26.8% (active). For the same molecule, the growth [4] was 9.39% (active), the growth [5] was -89.4% (active) and the growth [6] was 11.9%. For the same molecule, the growth [7] was -10.1% (active), the growth [8] was -24.9% (active) and the growth [9] was 40.8%. For the same molecule, the growth [10] was -28.5% (active).
With `Nc1nc(C(=O)N/N=C/c2ccc(F)cc2)nn1-c1ccc(S(N)(=O)=O)cc1` the growth [1] was 104%, the growth [2] was 103% and the growth [3] was 89.2%. It also gave a growth [4] of 96.4%, a growth [5] of 95.5% and a growth [6] of 95.7%. The growth [7] was 102%, the growth [8] was 98.9% and the growth [9] was 103%. The growth [10] was 99.5%.
`Cc1ccc(-c2csc(NC(=O)CSc3nc(N)cc(N)n3)n2)cc1` gave a growth [1] of 77.2%, a growth [2] of 20.1% and a growth [3] of 57.9%. The growth [4] was 67.5%, the growth [5] was 92.1% and the growth [6] was 73.6%. It also gave a growth [7] of 50.2%, a growth [8] of 76.9% and a growth [9] of 79.9%. The growth [10] was 67.8%.
For `CCOC(=O)C1=C(c2ccccc2)N=C2N(c3ccccc3)N=C(C(C)=O)N2C1c1ccc(F)cc1` (stereo not given), the growth [1] was 106%, the growth [2] was 96.3% and the growth [3] was 97.7%. It also gave a growth [4] of 98.8%, a growth [5] of 75.5% and a growth [6] of 99.2%. For the same molecule, the growth [7] was 98.6%, the growth [8] was 101% and the growth [9] was 113%. It also gave a growth [10] of 101%.
`CCSc1ccnc(N)n1` was tested, and the growth [1] was 105%, the growth [2] was 121% and the growth [3] was 86.3%. It also gave a growth [4] of 104%, a growth [5] of 125% and a growth [6] of 93.9%. For the same molecule, the growth [7] was 105%, the growth [8] was 105% and the growth [9] was 102%. For the same molecule, the growth [10] was 112%.
Molecule `O=S(O)c1cc(Cl)cc(Cl)c1OCc1ccccc1` has a growth [1] of 109%, a growth [2] of 106% and a growth [3] of 99.8%. The growth [4] was 107%, the growth [5] was 97.3% and the growth [6] was 101%. It also gave a growth [7] of 108%, a growth [8] of 103% and a growth [9] of 90.8%. It also gave a growth [10] of 101%.
`CN(C)/C(N)=N/N=C(\c1ccccc1)c1ccccn1` gave a growth [1] of 97.7%, a growth [2] of 96.7% and a growth [3] of 93.3%. For the same molecule, the growth [4] was 88.1%, the growth [5] was 98.5% and the growth [6] was 92.6%. For the same molecule, the growth [7] was 106%, the growth [8] was 103% and the growth [9] was 112%. The growth [10] was 93%.
In the case of `C/C=C1/CN(CCCCC)CC[C@H]1C(=O)c1cc2ccccc2[nH]1`, the growth [1] is reported as 99%, the growth [2] is reported as 69.6% and the growth [3] is reported as 91.4%. It also gave a growth [4] of 88.5%, a growth [5] of 94.1% and a growth [6] of 89.8%. The growth [7] was 94.5%, the growth [8] was 98.9% and the growth [9] was 108%. The growth [10] was 90.2%.
`CCOC(=O)c1c(C)nc2ccccc2c1/C=C/c1ccc(F)cc1` showed a growth [1] of 89.6%, a growth [2] of 50% and a growth [3] of 98.7%. It also gave a growth [4] of 75.9%, a growth [5] of 101% and a growth [6] of 85.2%. For the same molecule, the growth [7] was 67.7%, the growth [8] was 81% and the growth [9] was 83%. The growth [10] was 86.5%.
For `N#Cc1c(-c2ccccc2)nc2c(c(-c3ccc(Cl)cc3)nn2-c2ccccc2)c1-c1ccc([N+](=O)[O-])cc1`, the growth [1] was 101%, the growth [2] was 101% and the growth [3] was 101%. For the same molecule, the growth [4] was 102%, the growth [5] was 109% and the growth [6] was 98.6%. The growth [7] was 98.7%, the growth [8] was 95.9% and the growth [9] was 96.2%. It also gave a growth [10] of 97.9%.
With `CN1CCN(Cc2ccc(NC(=O)c3cncc(C#Cc4cnc(N)cc4C#N)c3)cc2C(F)(F)F)CC1` the growth [1] was 21.1%, the growth [2] was 15.9% and the growth [3] was -4.04% (active). For the same molecule, the growth [4] was 6.83% (active), the growth [5] was 13.4% and the growth [6] was 23.5%. The growth [7] was 24.5%, the growth [8] was -12% (active) and the growth [9] was 3.84% (active). The growth [10] was -23.1% (active).
`O=S(=O)(N=C1C(Cl)=C(Cl)C(=NS(=O)(=O)c2ccccc2)C(Cl)=C1Cl)c1ccccc1` showed a growth [1] of 20.5%, a growth [2] of 65.6% and a growth [3] of 113%. It also gave a growth [4] of 98.8%, a growth [5] of 64.7% and a growth [6] of 87.1%. It also gave a growth [7] of 64.2%, a growth [8] of 109% and a growth [9] of 68.9%. It also gave a growth [10] of 94.1%.
For `CC/C(=C(\c1ccc(Cl)cc1)c1ccc(OCCN2CCCCC2)cc1)c1ccc(O)cc1`, the growth [1] was 39.7%, the growth [2] was -28.4% (active) and the growth [3] was -38.1% (active). For the same molecule, the growth [4] was 26.5%, the growth [5] was -6.93% (active) and the growth [6] was 53%. The growth [7] was 54.6%, the growth [8] was 50% and the growth [9] was -22.1% (active). For the same molecule, the growth [10] was -55.5% (active).
In the case of `CCN(CC)CCOc1ccc2c(-c3ccccc3)c(-c3ccc(OC)cc3)c(=O)oc2c1`, the growth [1] is reported as 95.6%, the growth [2] is reported as 25% and the growth [3] is reported as 83%. For the same molecule, the growth [4] was 67.3%, the growth [5] was 50.9% and the growth [6] was 89.8%. For the same molecule, the growth [7] was 62.9%, the growth [8] was 58.7% and the growth [9] was 18.1%. For the same molecule, the growth [10] was -7.02% (active).
With `O=C(c1c[nH]c2ccccc12)c1n[nH]c(=S)n1-c1ccc([N+](=O)[O-])cc1` the growth [1] was 109%, the growth [2] was 83.3% and the growth [3] was 106%. The growth [4] was 91.3%, the growth [5] was 102% and the growth [6] was 95.4%. The growth [7] was 104%, the growth [8] was 94.1% and the growth [9] was 99%. It also gave a growth [10] of 95.9%.
Molecule `CC(O)Cc1c[nH]c(=O)[nH]c1=O` (stereo not given) has a growth [1] of 97.9%, a growth [2] of 126% and a growth [3] of 142%. For the same molecule, the growth [4] was 112%, the growth [5] was 192% and the growth [6] was 90%. The growth [7] was 112%, the growth [8] was 110% and the growth [9] was 92.7%. The growth [10] was 102%.
Work on `C=CCN=c1sc(-c2ccc3ccccc3c2)cn1NC(=O)c1cc2ccc1CCc1ccc(cc1)CC2` yielded a growth [1] of 75%, a growth [2] of 35% and a growth [3] of 76.7%. The growth [4] was 92.9%, the growth [5] was 74.1% and the growth [6] was 62.3%. For the same molecule, the growth [7] was 46%, the growth [8] was 77.9% and the growth [9] was 48.7%. For the same molecule, the growth [10] was 75.6%.
With `CC1=Nc2cnc(Nc3ccc(N4CCCCC4)cc3)nc2Nc2ccccc21` the growth [1] was 79.8%, the growth [2] was 34.7% and the growth [3] was 88.5%. The growth [4] was 60.4%, the growth [5] was 68% and the growth [6] was 91.2%. The growth [7] was 83.8%, the growth [8] was 79.9% and the growth [9] was 93.8%. For the same molecule, the growth [10] was 71.5%.
For `COc1cc(O)c2c(=O)c3c(CC=C(C)C)cc(OC)c(O)c3oc2c1`, the growth [1] was 19.5%, the growth [2] was 12.2% and the growth [3] was 66.9%. For the same molecule, the growth [4] was 24.3%, the growth [5] was 13.7% and the growth [6] was 51.9%. For the same molecule, the growth [7] was 42.2%, the growth [8] was 6.54% (active) and the growth [9] was 63.1%. For the same molecule, the growth [10] was 15.6%.
`O=C(OCc1ccc2c(Cl)cc(Cl)c(O)c2n1)N1CCN(C(=O)c2cc3ccccc3[nH]2)CC1` was tested, and the growth [1] was 43.8%, the growth [2] was 19.9% and the growth [3] was 36.8%. For the same molecule, the growth [4] was 44.7%, the growth [5] was 46.5% and the growth [6] was 24.3%. The growth [7] was 16.1%, the growth [8] was 39.8% and the growth [9] was 25.5%. For the same molecule, the growth [10] was 16.9%.
For `O=CCCCOCc1ccccc1`, the growth [1] was 102%, the growth [2] was 104% and the growth [3] was 95.8%. The growth [4] was 101%, the growth [5] was 113% and the growth [6] was 103%. It also gave a growth [7] of 95.1%, a growth [8] of 101% and a growth [9] of 103%. For the same molecule, the growth [10] was 96.4%.
`CCCCNC(=O)c1ccc2c(c1)nc(-c1ccccc1)n2C1CCCCC1` gave a growth [1] of 103%, a growth [2] of 75.8% and a growth [3] of 100%. The growth [4] was 96.1%, the growth [5] was 120% and the growth [6] was 104%. For the same molecule, the growth [7] was 95.4%, the growth [8] was 105% and the growth [9] was 109%. It also gave a growth [10] of 89.8%.
With `COc1cc2c3c(c4c5ccccc5[nH]c4c2c(OC)c1OC)C(=O)N(CCN1CCCCC1)C3=O` the growth [1] was -91.2% (active), the growth [2] was 3.53% (active) and the growth [3] was 32%. For the same molecule, the growth [4] was 38.1%, the growth [5] was -9.89% (active) and the growth [6] was 22.7%. For the same molecule, the growth [7] was 32.9%, the growth [8] was 41.4% and the growth [9] was 42.2%. It also gave a growth [10] of 12.3%.
`O=C(NCCNC(c1ccccc1)C(NCCNC(=O)c1ccccc1)c1ccccc1)c1ccccc1` (stereo not given) gave a growth [1] of 19.8%, a growth [2] of 81.6% and a growth [3] of 101%. The growth [4] was 98%, the growth [5] was 72.9% and the growth [6] was 99.7%. The growth [7] was 81.8%, the growth [8] was 103% and the growth [9] was 96.9%. It also gave a growth [10] of 86.3%.
In the case of `N#Cc1ccc(O)c(C2=NCC(c3ccc(-c4ccccc4)cc3)O2)c1` (stereo not given), the growth [1] is reported as 30.5%, the growth [2] is reported as 7.82% (active) and the growth [3] is reported as 17.4%. It also gave a growth [4] of 25%, a growth [5] of 42.2% and a growth [6] of 19.7%. The growth [7] was 19.4%, the growth [8] was -9.06% (active) and the growth [9] was 13.2%. The growth [10] was -16.6% (active).

Reference: PubChem BioAssay (NCI)
